Among the data in PubChem BioAssay AID2283174 (EPA ToxCast) are outcome values, retold here.

The source made the active and inactive calls. How the source made its calls: active means hit-call score of the fitted dose curve at least 0.9, where 1 is the maximum; inactive means score below 0.9.

This assay addresses human Mitogen-Activated Protein Kinase 11 (MAPK 11), MAPK11 (gene 5600) (UniProt Q15759). Put plainly: NVS_ENZ_hMAPK11: NovaScreen (NVS) Enzymatic Assay for human Mitogen-Activated Protein Kinase 11 (MAPK 11). The procedure:
NVS_ENZ_hMAPK11 is a biochemical, single-readout assay that uses extracted gene-proteins in a cell-free assay. Measurements were taken 0 hour after chemical dosing in a 384-well plate.NVS_ENZ_hMAPK11 is one of one assay component(s) measured or calculated from the NVS_ENZ_hMAPK11 assay. It is designed to make measurements of enzyme activity, a form of enzyme reporter, as detected with fluorescence intensity signals by Fluorescence and electrophoretic mobility shift technology.Data from the assay component NVS_ENZ_hMAPK11 was analyzed into 1 assay endpoint. This assay endpoint, NVS_ENZ_hMAPK11, was analyzed in the positive analysis fitting direction relative to DMSO as the negative control and baseline of activity. Using a type of enzyme reporter, loss-of-signal activity can be used to understand changes in the enzymatic activity as they relate to the gene MAPK11. Furthermore, this assay endpoint can be referred to as a primary readout, because this assay has produced multiple assay endpoints where this one serves a enzymatic activity function. To generalize the intended target to other relatable targets, this assay endpoint is annotated to the kinase intended target family, where the subfamily is serine/threonine kinase.
Binding assays used specific radioligands (tritiated, iodinated) with non-radioactive competitive displacement ligands in agonist or antagonist protocols (as indicated) and various reference compounds and inhibitors to titrate specific binding to receptors and transporters. Most enzyme assays (CYPs, kinases, phosphatases, proteases, HDACs) used recombinant protein and specific substrates (fluorescence mostly, some colorimetric and radioactive) and inhibitors, followed by a biochemical separation of substrate and product. All assays for the biochemical HTS were initially run in duplicate at a single concentration (10 uM for CYP450 assays and 25 uM for all others). Assay-chemical combinations meeting a pre-defined threshold (e.g., 30% inhibition and other criteria defined below) were then run in singleton concentration-response format with maximum concentration of 20 uM for CYPs and 50 uM for all others. Each assay was run with positive and negative controls, and concurrent controls on every plate. The follow-up (secondary) screen tested active chemical-pairs in concentration series, as well as a few additional assays not tested in the primary screen, some selected negative inactives, and several cases re-run in the concentration series for confirmatory purposes.

Sequence of human Mitogen-Activated Protein Kinase 11 (MAPK 11), MAPK11 (gene 5600) (Q15759 whole entry, looked up): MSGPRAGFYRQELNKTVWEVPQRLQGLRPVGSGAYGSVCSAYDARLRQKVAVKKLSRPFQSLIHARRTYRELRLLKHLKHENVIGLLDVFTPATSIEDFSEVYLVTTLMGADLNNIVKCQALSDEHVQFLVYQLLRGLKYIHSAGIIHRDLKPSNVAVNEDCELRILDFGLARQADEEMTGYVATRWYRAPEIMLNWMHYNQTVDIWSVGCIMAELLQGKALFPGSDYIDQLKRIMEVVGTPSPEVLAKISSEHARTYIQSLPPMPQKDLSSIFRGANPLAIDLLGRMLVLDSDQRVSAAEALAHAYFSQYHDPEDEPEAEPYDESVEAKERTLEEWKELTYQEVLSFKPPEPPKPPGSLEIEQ

As to `C[Si](Cn1cncn1)(c1ccc(F)cc1)c1ccc(F)cc1`, the result was inactive.

For `Fc1ccc(Oc2ccnc3cc(Cl)cc(Cl)c23)cc1`, the call was inactive.

In the case of `COc1nc(C)nc(NC(=O)NS(=O)(=O)c2ccccc2CCC(F)(F)F)n1`, the result was inactive.

Consider `CC(C)(C)C(O)/C(=C\c1ccc(Cl)cc1Cl)n1cncn1` (centres undefined), for which the outcome was inactive.
